About 83,000 compounds went through this panel and 20% of them were active in at least one assay; those are over-represented in the sample as a whole.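 Each cell line was grown in a 96-well plate and treated with one concentration of compound for 48 hours. Values below 10 were considered active.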 The source made the active and inactive calls.
Assays:
Assay in all cases: NCI-60 one-dose screen, 48 h (100 = growth as untreated, 0 = no growth, -100 = all killed)
Conditions in all cases: 10 µM unless noted
NCI-H226 lung = test system: NCI-H226 lung
NCI-H322M lung = test system: NCI-H322M lung
HOP-62 NSCLC = test system: HOP-62 NSCLC
NCI-H460 lung = test system: NCI-H460 lung
HOP-92 NSCLC = test system: HOP-92 NSCLC
NCI-H522 lung = test system: NCI-H522 lung
A549/ATCC NSCLC = test system: A549/ATCC NSCLC
786-0 renal = test system: 786-0 renal
COLO 205 colon = test system: COLO 205 colon
DU-145 prostate = test system: DU-145 prostate
K-562 leukemia = test system: K-562 leukemia
MALME-3M melanoma = test system: MALME-3M melanoma
MDA-MB-231 breast = test system: MDA-MB-231 breast
RXF 393 renal = test system: RXF 393 renal
SF-268 CNS = test system: SF-268 CNS
SF-295 CNS = test system: SF-295 CNS
SF-539 CNS = test system: SF-539 CNS
UACC-257 melanoma = test system: UACC-257 melanoma
M14 melanoma = test system: M14 melanoma

Measured: growth

CCn1cc(C(=O)N/N=C/c2cccs2)c(=O)c2cc(F)c(N3CCNC(C)C3)c(F)c21 (stereo not given)
inactive: NCI-H226 lung 76% | NCI-H322M lung 84.1% | HOP-62 NSCLC 72.4% | NCI-H460 lung 23.6% | HOP-92 NSCLC 53.8% | NCI-H522 lung 71.1% | A549/ATCC NSCLC 44% | 786-0 renal 67.8% | DU-145 prostate 48.3% | MDA-MB-231 breast 41% | RXF 393 renal 16.2% | SF-268 CNS 79.1% | SF-295 CNS 85.3% | SF-539 CNS 84.2% | UACC-257 melanoma 108% | M14 melanoma 49.4%
active: COLO 205 colon -41.7% | K-562 leukemia -39% | MALME-3M melanoma -36.7%

CCc1ccc(C(=O)/C=C/C23c4ccccc4C(c4ccccc42)C2C(=O)NC(=O)C23)cc1 (stereo not given)
active: HOP-62 NSCLC -3.98% | NCI-H460 lung 5.14% | HOP-92 NSCLC -17% | NCI-H522 lung -12.6% | 786-0 renal -12.8% | COLO 205 colon -25.9% | K-562 leukemia 8.82% | MALME-3M melanoma -59.9% | MDA-MB-231 breast 9.93% | RXF 393 renal -48.7% | M14 melanoma -8.91%
inactive: NCI-H226 lung 42.3% | NCI-H322M lung 15.8% | A549/ATCC NSCLC 21.5% | DU-145 prostate 12.6% | SF-268 CNS 26.5% | SF-295 CNS 12.9% | SF-539 CNS 11% | UACC-257 melanoma 27.8%

COCCNC(=O)c1ccc(-c2nc3ccc4[nH]ncc4c3c3c2CCCC3)cc1
inactive: NCI-H226 lung 50.7% | NCI-H322M lung 29.1% | HOP-62 NSCLC 40.1% | NCI-H460 lung 27.1% | HOP-92 NSCLC 56.8% | NCI-H522 lung 30.6% | A549/ATCC NSCLC 30.4% | 786-0 renal 31.7% | COLO 205 colon 27.7% | DU-145 prostate 41.3% | K-562 leukemia 24.9% | MALME-3M melanoma 30.5% | MDA-MB-231 breast 50.4% | RXF 393 renal 11.8% | SF-268 CNS 32.4% | SF-295 CNS 32.5% | SF-539 CNS 12.2% | UACC-257 melanoma 71.2% | M14 melanoma 35.1%

Cc1ccc(C2=Nc3c(N)ncnc3NC(c3ccc4c(c3)OCO4)C2)cc1 (stereo not given)
inactive: NCI-H226 lung 85.1% | NCI-H322M lung 102% | HOP-62 NSCLC 64.5% | NCI-H460 lung 42.4% | NCI-H522 lung 47.2% | A549/ATCC NSCLC 56.4% | 786-0 renal 80.8% | COLO 205 colon 37.3% | DU-145 prostate 98% | K-562 leukemia 14.8% | MALME-3M melanoma 51.8% | MDA-MB-231 breast 61.3% | RXF 393 renal 59.4% | SF-268 CNS 72.9% | SF-295 CNS 40.8% | SF-539 CNS 67.7% | UACC-257 melanoma 96.2% | M14 melanoma 39%
active: HOP-92 NSCLC 8.52%

O=C1NC(=O)c2c1c1c3ccccc3ccc1c1[nH]c3ccc(Br)cc3c21
inactive: NCI-H226 lung 48.9% | NCI-H322M lung 21% | HOP-62 NSCLC 22.3% | NCI-H522 lung 20.1% | A549/ATCC NSCLC 18.8% | 786-0 renal 30.7% | DU-145 prostate 22.5% | K-562 leukemia 13.3% | MDA-MB-231 breast 27.5% | RXF 393 renal 11.6% | SF-268 CNS 14% | SF-295 CNS 24.3% | SF-539 CNS 23.1% | UACC-257 melanoma 51.9% | M14 melanoma 15.5%
active: NCI-H460 lung 3.5% | HOP-92 NSCLC 7.3% | COLO 205 colon 9.33% | MALME-3M melanoma -10.7%

CC1=Nc2cnc(Nc3ccc(OCCN4CCCCC4)cc3)nc2Nc2ccccc21
inactive: NCI-H322M lung 42% | HOP-62 NSCLC 81.4% | NCI-H460 lung 61.6% | HOP-92 NSCLC 32% | NCI-H522 lung 70.7% | A549/ATCC NSCLC 77.2% | 786-0 renal 48.5% | COLO 205 colon 63.7% | DU-145 prostate 57.8% | K-562 leukemia 24.1% | MALME-3M melanoma 58.4% | MDA-MB-231 breast 60.6% | RXF 393 renal 33.6% | SF-268 CNS 64.9% | SF-295 CNS 76.5% | SF-539 CNS 69.6% | UACC-257 melanoma 87.6% | M14 melanoma 50.6%

C/C(=C(/c1ccc(Cl)cc1)c1ccc(OCCN2CCCC2)cc1)c1ccc(Cl)cc1
inactive: NCI-H226 lung 107% | NCI-H322M lung 92.9% | HOP-62 NSCLC 104% | NCI-H460 lung 70.6% | HOP-92 NSCLC 69.5% | NCI-H522 lung 88.8% | A549/ATCC NSCLC 63.4% | 786-0 renal 82.7% | COLO 205 colon 48.5% | DU-145 prostate 98.1% | K-562 leukemia 20.3% | MALME-3M melanoma 81.5% | MDA-MB-231 breast 94% | RXF 393 renal 72% | SF-268 CNS 91.5% | SF-295 CNS 100% | SF-539 CNS 91.8% | UACC-257 melanoma 98.6% | M14 melanoma 75.8%

O=C1/C(=C/c2cccs2)SC(=S)N1CCCN1CCOCC1
inactive: NCI-H226 lung 95.5% | NCI-H322M lung 94.7% | NCI-H460 lung 99% | HOP-92 NSCLC 23% | NCI-H522 lung 71.5% | A549/ATCC NSCLC 93.2% | 786-0 renal 92.7% | COLO 205 colon 111% | DU-145 prostate 92% | K-562 leukemia 85.4% | MALME-3M melanoma 84.3% | MDA-MB-231 breast 82.7% | RXF 393 renal 99.6% | SF-268 CNS 102% | SF-295 CNS 102% | SF-539 CNS 92.7% | UACC-257 melanoma 93.9% | M14 melanoma 93.4%

Reference: PubChem BioAssay (NCI)
